From the supplement of paper PMC10127200
Structures can show the parent of a compound that is named as a salt.

Key:
Test in all cases: Euclidean distance of Cell Painting phenotypic profile (signed KS, 77 features) to DMSO centroid (dimensionless distance); 5 or 10 uM (library dependent); higher = stronger phenotypic change vs DMSO (phenoactivity)
Settings in all cases: 48 h
786-O = system: 786-O
Procedure, shortened: (§1)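 Stained cells were imaged confocally at 20X with 9 fields per well, after 48 h of exposure to library compounds at 10 or 5 uM (set by library; 0.1% DMSO final). The cells were five cancer lines and a healthy fibroblast line. From the images, Harmony extracted 77 features, each expressed as a signed Kolmogorov-Smirnov statistic relative to same-plate vehicle wells. Phenoactivity is measured as Euclidean distance to the median vehicle profile, using plate-position-corrected, correlation-weighted profiles averaged across replicates at the top dose.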

A549 = system: A549
Procedure, shortened: as §1

DU145 = system: DU145
Procedure, shortened: as §1

FB = system: FB
Procedure, shortened: as §1

HEPG2 = system: HEPG2
Procedure, shortened: as §1

OVCAR4 = system: OVCAR4
Procedure, shortened: as §1

| Structure (SMILES) | Euclidean distance (786-O) | Euclidean distance (A549) | Euclidean distance (DU145) | Euclidean distance (FB) | Euclidean distance (HEPG2) | Euclidean distance (OVCAR4) |
| --- | --- | --- | --- | --- | --- | --- |
| CO[C@H]1O[C@@H]2O[C@@]3(C)CC[C@H]4[C@H](C)CC[C@@H]([C@H]1C)[C@@]24OO3 [Artemether] | 1.43 | 1.11 | 0.712 | 1.28 | 0.672 | 1.26 |
| CNCC[C@@H](Oc1ccccc1C)c1ccccc1 [Atomoxetine HCl] | 1.37 | 1.23 | 0.627 | 0.866 | 0.422 | 1.22 |
| NC(CO)C(=O)NNCc1ccc(O)c(O)c1O (configuration not stated) [Benserazide HCl] | 1.18 | 0.748 | 0.938 | 0.967 | 0.666 | 1.39 |
| N[C@@H](CSCCCO)C(=O)O [Fudosteine] | 1.5 | 1.77 | 0.71 | 1.34 | 0.516 | 1.3 |
| Nc1ccc(-c2ccc3ncc4ccc(=O)n(-c5cccc(C(F)(F)F)c5)c4c3c2)cn1 [Torin 2] | 5.09 | 3.59 | 1.08 | 1.45 | 1.26 | 2.88 |
| O[C@@H]1CO[C@H]2[C@@H]1OC[C@@H]2O [Isosorbide] | 1.15 | 0.673 | 1.24 | 1.02 | 0.565 | 1.64 |
| O=S(=O)(O)CCCCOC[C@H]1O[C@@H]2O[C@H]3[C@H](O)[C@@H](O)[C@@H](O[C@H]4[C@H](O)[C@@H](O)[C@@H](O[C@H]5[C@H](O)[C@@H](O)[C@@H](O[C@H]6[C@H](O)[C@@H](O)[C@@H](O[C@H]7[C@H](O)[C@@H](O)[C@@H](O[C@H]8[C@H](O)[C@@H](O)[C@@H](O[C@H]1[C@H](O)[C@H]2O)O[C@@H]8CO)O[C@@H]7COCCCCS(=O)(=O)O)O[C@@H]6COCCCCS(=O)(=O)O)O[C@@H]5COCCCCS(=O)(=O)O)O[C@@H]4COCCCCS(=O)(=O)O)O[C@@H]3COCCCCS(=O)(=O)O [Captisol (SBE-Œ≤-CD)] | 1.09 | 0.893 | 0.704 | 1.13 | 1.38 | 1.1 |
| Cc1ccc(/C(=C\CN2CCCC2)c2ccccn2)cc1 [Triprolidine Hydrochloride] | 0.627 | 0.986 | 0.542 | 1.16 | 1.31 | 1.02 |
| CC(C)(C)c1[nH]cnc1/C=c1\[nH]c(=O)/c(=C/c2ccccc2)[nH]c1=O [Plinabulin (NPI-2358)] | 3.18 | 3.25 | 4.17 | 2.89 | 4.1 | 2.86 |
| CNC(=O)[C@@H](NC(=O)[C@H](CC(C)C)[C@H](O)C(=O)NO)C(C)(C)C [Marimastat (BB-2516)] | 1.09 | 2.02 | 1.14 | 1.06 | 0.866 | 1.4 |
| COc1ncnc(NS(=O)(=O)c2ccc(N)cc2)c1OC [Sulfadoxine] | 0.66 | 1.24 | 0.743 | 0.491 | 0.397 | 1.39 |
| CCn1c2ccccc2c2cc(Nc3ccnc(NCCCN4CCOCC4)n3)ccc21 | 3.23 | 2.84 | 1.12 | 2.94 | 2.27 | 1.98 |
| Nc1ncc2ncn(CC3(OCP(=O)(O)O)CC3)c2n1 [Besifovir] | 1.03 | 0.329 | 1.01 | 1.2 | 0.716 | 0.915 |
| O=C(C[S+]([O-])Cc1ccco1)NC/C=C\COc1cc(CN2CCCCC2)ccn1 (configuration not stated) [Lafutidine] | 0.976 | 1.04 | 1.52 | 1.4 | 2.06 | 1.4 |
| COc1ccnc(C[S+]([O-])c2nc3cc(OC(F)F)ccc3[nH]2)c1OC (configuration not stated) [Pantoprazole] | 1.16 | 0.522 | 0.784 | 0.822 | 1.62 | 1.62 |
| CC(C)(C)c1nc(-c2cccc(NS(=O)(=O)c3c(F)cccc3F)c2F)c(-c2ccnc(N)n2)s1 [Dabrafenib Mesylate] | 1.18 | 1.23 | 1.47 | 3.79 | 1.3 | 1.47 |
| CC(C)C(=O)c1c(C(C)C)nn2ccccc12 [Ibudilast] | 0.973 | 0.58 | 0.981 | 0.71 | 0.459 | 1.29 |
| C[C@]12CCC3=C4CCC(=O)C=C4CC[C@H]3[C@@H]1CC[C@@]2(O)CC#N [Dienogest] | 1.53 | 0.862 | 1.61 | 1.08 | 1.12 | 1.39 |
| CC1(C)S[C@@H]2[C@H](NC(=O)Cc3ccccc3)C(=O)N2[C@H]1C(=O)O.CCN(CC)CCOC(=O)c1ccc(N)cc1 [Penicillin G Procaine] | 0.821 | 0.676 | 0.97 | 1.38 | 0.466 | 1.24 |
| O=C1c2c(O)ccc(O)c2C(=O)c2c(NCCNCCO)ccc(NCCNCCO)c21 [Mitoxantrone 2HCl] | 5.6 | 5.26 | 4.77 | 7.28 | 5.09 | 5.15 |
| C#C[C@]1(O)CC[C@H]2[C@@H]3CCC4=CC(=O)CC[C@@H]4[C@H]3C(=C)C[C@@]21CC [Etonogestrel] | 0.851 | 0.713 | 0.98 | 1.21 | 0.628 | 1.03 |
| CCc1cccc(CC)c1NC(=O)N1Cc2[nH]nc(NC(=O)c3ccc(N4CCN(C)CC4)cc3)c2C1 | 2.54 | 2.75 | 2.46 | 3.44 | 2.47 | 2.78 |
| C[C@@H](O)[C@H]1C(=O)N2C(C(=O)O)=C([C@H]3CCCO3)S[C@H]12 [Faropenem Sodium] | 1.24 | 0.485 | 1 | 0.587 | 0.554 | 0.718 |
| CN(C)C/C=C/C(=O)Nc1cc2c(Nc3ccc(F)c(Cl)c3)ncnc2cc1O[C@H]1CCOC1 [Afatinib (BIBW2992) Dimaleate] | 4.65 | 3.63 | 5.93 | 5.45 | 4.62 | 4.49 |

| Structure (SMILES) | Euclidean distance (786-O) | Euclidean distance (A549) | Euclidean distance (DU145) | Euclidean distance (FB) | Euclidean distance (HEPG2) | Euclidean distance (OVCAR4) |
| --- | --- | --- | --- | --- | --- | --- |
| CC(=O)[O-].[K+] [Potassium acetate] | 1.42 | 0.754 | 1.27 | 0.927 | 0.554 | 1.3 |
| CC(C)(C)c1ccc(C(O)CCCN2CCC(C(O)(c3ccccc3)c3ccccc3)CC2)cc1 (configuration not stated) [Terfenadine] | 1.05 | 4.51 | 1.53 | 1.18 | 1.05 | 1.52 |
| O=C(O)CCC(=O)c1ccc(-c2ccccc2)cc1 [Fenbufen] | 0.582 | 1.6 | 0.988 | 0.916 | 0.887 | 1.11 |
| Cc1ccc(Nc2nccc(N(C)c3ccc4c(C)n(C)nc4c3)n2)cc1S(N)(=O)=O [Pazopanib] | 2.13 | 1.89 | 2.31 | 2.44 | 1.94 | 1.78 |
| O=c1c(O)c(-c2ccc(O)c(O)c2)oc2cc(O)ccc12 [Fisetin] | 0.642 | 0.833 | 1.17 | 0.987 | 0.906 | 0.911 |
| COc1cc(NC(=O)c2ccc(-c3ccc(Cl)cc3)o2)cc(OC)c1 | 0.91 | 1.46 | 1.23 | 0.788 | 1.04 | 1.48 |
| COc1ccc(CNC(=O)Nc2ncc([N+](=O)[O-])s2)cc1 | 0.769 | 1.95 | 0.841 | 0.936 | 1.02 | 0.694 |
| Cc1cnc(NC(=O)Nc2cc(Br)c(C)cc2OC[C@@H]2CNCCO2)cn1 | 2.52 | 1.52 | 1.04 | 1.52 | 2.15 | 3.62 |
| Cc1cc(=O)oc2cc(O)ccc12 [4-Methylumbelliferone (4-MU)] | 0.739 | 0.856 | 0.979 | 0.746 | 0.603 | 0.95 |
| CC(C(=O)O)c1cccc(Oc2ccccc2)c1 (configuration not stated) [Fenoprofen calcium hydrate] | 1.27 | 0.707 | 0.898 | 0.869 | 0.486 | 1.2 |
| COc1cc2nc(N3CCN(C(=O)c4ccco4)CC3)nc(N)c2cc1OC [Prazosin HCl] | 0.833 | 0.676 | 0.97 | 0.552 | 0.382 | 0.59 |
| CC(C)/N=c1\cc2n(-c3ccc(Cl)cc3)c3ccccc3nc-2cc1Nc1ccc(Cl)cc1 [Clofazimine] | 1.02 | 1.1 | 0.808 | 1.7 | 0.662 | 1.05 |
| C[C@@H]1[C@H](O)[C@@H](C)/C=C/C=C/C=C/C=C/C=C/C=C/C=C/[C@H](O[C@@H]2O[C@H](C)[C@@H](O)[C@H](N)[C@@H]2O)C[C@@H]2O[C@](O)(C[C@@H](O)C[C@@H](O)[C@H](O)CC[C@@H](O)C[C@@H](O)CC(=O)O[C@H]1C)C[C@H](O)[C@H]2C(=O)O [Amphotericin B] | 1.91 | 1.67 | 1.91 | 3.03 | 1.43 | 1.93 |
| COc1ccc(-c2ccc3c(N4CCOC[C@@H]4C)nc(N4CCOC[C@@H]4C)nc3n2)cc1CO | 4 | 3.49 | 2.25 | 5.02 | 2.55 | 3.73 |
| NC(=O)/N=N/C(N)=O [Azodicarbonamide] | 1.07 | 0.533 | 1.15 | 0.879 | 1.28 | 1.14 |
| C[C@H](CCC(=O)NCCS(=O)(=O)O)[C@H]1CC[C@H]2[C@@H]3[C@@H](O)C[C@@H]4C[C@H](O)CC[C@]4(C)[C@H]3CC[C@]12C [Tauroursodeoxycholic Acid (TUDCA)] | 0.663 | 1.8 | 0.772 | 1.04 | 0.686 | 1.23 |
| COC(=O)C1=C(C)NC(C)=C(C(=O)OCCN2CCN(C(c3ccccc3)c3ccccc3)CC2)C1c1cccc([N+](=O)[O-])c1 (configuration not stated) [Manidipine 2HCl] | 1.93 | 2.35 | 1.3 | 1.11 | 1.84 | 1.95 |
| CC(C)OC(=O)[C@H](C)N[P@](=O)(OC[C@H]1O[C@@H](n2ccc(=O)[nH]c2=O)[C@](C)(F)[C@@H]1O)Oc1ccccc1 [Sofosbuvir (PSI-7977. GS-7977)] | 1.34 | 0.693 | 1.07 | 0.694 | 0.59 | 1.01 |
| COc1ccc(/C=C/C(=O)Nc2ccccc2C(=O)O)cc1OC [Trans-Tranilast] | 1.43 | 0.649 | 0.604 | 1.18 | 0.865 | 0.917 |
| C[C@H](CCC(=O)O)[C@H]1CC[C@H]2[C@@H]3[C@H](O)C[C@@H]4C[C@H](O)CC[C@]4(C)[C@H]3C[C@H](O)[C@]12C [Cholic acid] | 1.14 | 0.83 | 0.953 | 0.727 | 0.875 | 1.12 |
| C#CCN(C)Cc1ccccc1 [Pargyline hydrochloride] | 1.39 | 0.874 | 1.18 | 1.16 | 0.696 | 1.43 |
| COc1ccc(CN2C3CC2CN(c2ccc(-c4cc(OCC(C)(C)O)cn5ncc(C#N)c45)cn2)C3)cn1 [Selpercatinib (LOXO-292. ARRY-192)] | 0.919 | 2.72 | 0.961 | 1.56 | 0.545 | 1.15 |
| CCc1nn(CCCN2CCN(c3cccc(Cl)c3)CC2)c(=O)n1CCOc1ccccc1 [Nefazodone hydrochloride] | 1.29 | 1.42 | 1.27 | 1.04 | 1.67 | 0.618 |
